From paper PMC7862700, “An all-to-all approach to the identification of sequence-specific readers for epigenetic DNA modifications on cytosine”

Key:
Experiment in all cases: DAPPL (digital affinity profiling via proximity ligation, sequencing); 10 mM Tris-HCl pH 7.5, 50 mM NaCl, 1 mM DTT, 4% glycerol, room temperature, 30 min; GST-TFs on glutathione beads, 16-mer random dsDNA library, 0.1% formaldehyde crosslink after washing; high values mean tight binding
Details in all cases: protein: recombinant; tags: N-terminal GST; dsDNA, one strand shown
[1] = molecular target: T1, FLI1 (Homo sapiens, UniProt Q01543 1-452)
T1 sequence: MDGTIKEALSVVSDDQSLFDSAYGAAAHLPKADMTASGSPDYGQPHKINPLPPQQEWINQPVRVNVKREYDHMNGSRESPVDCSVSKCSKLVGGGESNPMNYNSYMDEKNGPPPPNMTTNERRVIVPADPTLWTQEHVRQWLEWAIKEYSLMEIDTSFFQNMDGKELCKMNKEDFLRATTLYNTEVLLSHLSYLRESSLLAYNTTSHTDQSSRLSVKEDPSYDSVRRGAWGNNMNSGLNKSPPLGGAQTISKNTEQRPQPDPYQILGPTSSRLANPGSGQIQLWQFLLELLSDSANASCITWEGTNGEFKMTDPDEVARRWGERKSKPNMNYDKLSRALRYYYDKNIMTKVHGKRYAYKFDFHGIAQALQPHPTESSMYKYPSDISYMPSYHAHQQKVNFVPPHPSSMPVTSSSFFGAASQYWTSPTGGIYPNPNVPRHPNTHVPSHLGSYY
Summary of the method: (§1)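 Binding signal is given per hexamer as its read frequency for a factor divided by its frequency in the tag-only sample. GST-fused human transcription factors were expressed in yeast, captured on glutathione beads, barcoded with DNA and pooled with that sample, then incubated with 200 nmole of a 16-mer random double-stranded DNA library in Tris/NaCl/DTT/glycerol buffer for 30 min at room temperature. The pools were then washed, crosslinked, proximity-ligated, amplified by PCR and sequenced on an Illumina NextSeq500.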

[2] = molecular target: T2, ERG (Homo sapiens, UniProt P11308 1-479)
T2 sequence: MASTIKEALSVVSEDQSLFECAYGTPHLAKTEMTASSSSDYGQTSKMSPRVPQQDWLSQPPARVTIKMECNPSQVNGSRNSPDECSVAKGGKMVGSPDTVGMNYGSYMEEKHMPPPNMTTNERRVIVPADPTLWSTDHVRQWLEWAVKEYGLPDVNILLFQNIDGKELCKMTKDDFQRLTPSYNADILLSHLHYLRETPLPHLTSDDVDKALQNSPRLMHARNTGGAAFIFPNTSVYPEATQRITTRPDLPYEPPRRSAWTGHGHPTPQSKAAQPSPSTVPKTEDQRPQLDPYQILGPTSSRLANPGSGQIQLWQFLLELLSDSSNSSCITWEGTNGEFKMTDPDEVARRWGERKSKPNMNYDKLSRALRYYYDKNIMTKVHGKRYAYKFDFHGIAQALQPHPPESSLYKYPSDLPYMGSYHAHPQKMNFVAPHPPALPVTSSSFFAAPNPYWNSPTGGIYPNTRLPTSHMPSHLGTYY
Summary of the method: as §1

[3] = molecular target: ELF1 (Homo sapiens, UniProt P32519 1-619)
Sequence of ELF1 (P32519 whole entry): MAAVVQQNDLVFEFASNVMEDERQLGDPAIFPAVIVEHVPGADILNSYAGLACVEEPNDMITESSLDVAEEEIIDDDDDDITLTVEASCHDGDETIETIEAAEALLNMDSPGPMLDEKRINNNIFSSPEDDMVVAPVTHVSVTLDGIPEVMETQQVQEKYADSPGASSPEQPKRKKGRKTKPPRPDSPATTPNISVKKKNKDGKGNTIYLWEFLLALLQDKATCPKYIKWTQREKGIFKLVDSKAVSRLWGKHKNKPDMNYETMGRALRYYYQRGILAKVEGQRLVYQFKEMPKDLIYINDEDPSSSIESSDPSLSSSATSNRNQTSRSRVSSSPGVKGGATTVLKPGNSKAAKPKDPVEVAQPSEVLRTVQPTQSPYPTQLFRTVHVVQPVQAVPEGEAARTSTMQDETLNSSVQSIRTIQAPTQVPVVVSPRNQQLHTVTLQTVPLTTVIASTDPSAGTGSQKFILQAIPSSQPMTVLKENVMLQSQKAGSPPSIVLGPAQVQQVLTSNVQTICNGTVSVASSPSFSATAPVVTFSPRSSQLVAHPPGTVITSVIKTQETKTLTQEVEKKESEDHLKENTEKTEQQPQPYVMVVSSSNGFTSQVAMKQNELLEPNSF
Summary of the method: as §1

[4] = molecular target: T3, EHF (Homo sapiens, UniProt Q9NZC4 1-300)
T3 sequence: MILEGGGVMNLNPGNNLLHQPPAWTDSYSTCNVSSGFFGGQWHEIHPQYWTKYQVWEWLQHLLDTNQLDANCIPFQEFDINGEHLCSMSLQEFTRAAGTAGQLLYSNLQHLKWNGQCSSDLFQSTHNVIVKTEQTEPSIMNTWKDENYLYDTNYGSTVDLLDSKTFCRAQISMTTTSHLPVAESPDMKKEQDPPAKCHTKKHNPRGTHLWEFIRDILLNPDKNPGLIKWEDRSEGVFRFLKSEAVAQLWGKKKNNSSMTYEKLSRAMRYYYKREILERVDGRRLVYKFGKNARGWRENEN
Summary of the method: as §1

[5] = molecular target: SPIB (Homo sapiens, UniProt Q01892 1-262)
Sequence of SPIB (Q01892 whole entry): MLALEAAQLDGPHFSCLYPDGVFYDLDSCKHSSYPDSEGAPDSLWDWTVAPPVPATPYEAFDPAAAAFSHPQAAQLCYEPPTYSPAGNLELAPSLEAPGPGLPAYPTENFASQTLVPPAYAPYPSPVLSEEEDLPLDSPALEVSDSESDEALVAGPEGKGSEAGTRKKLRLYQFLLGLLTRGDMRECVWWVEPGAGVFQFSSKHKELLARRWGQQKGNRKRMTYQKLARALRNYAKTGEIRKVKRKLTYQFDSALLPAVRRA
Summary of the method: as §1

[6] = molecular target: T4, FEV (Homo sapiens, UniProt Q99581 1-238)
T4 sequence: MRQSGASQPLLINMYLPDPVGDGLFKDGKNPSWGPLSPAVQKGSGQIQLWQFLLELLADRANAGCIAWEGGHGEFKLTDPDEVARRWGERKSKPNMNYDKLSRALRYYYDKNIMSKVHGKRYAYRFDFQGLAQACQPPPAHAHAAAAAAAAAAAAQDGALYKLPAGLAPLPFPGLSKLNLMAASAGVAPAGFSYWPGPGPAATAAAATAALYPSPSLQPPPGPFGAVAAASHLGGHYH
Summary of the method: as §1

[7] = molecular target: ETV5 (Homo sapiens, UniProt P41161 1-510)
Sequence of ETV5 (P41161 whole entry): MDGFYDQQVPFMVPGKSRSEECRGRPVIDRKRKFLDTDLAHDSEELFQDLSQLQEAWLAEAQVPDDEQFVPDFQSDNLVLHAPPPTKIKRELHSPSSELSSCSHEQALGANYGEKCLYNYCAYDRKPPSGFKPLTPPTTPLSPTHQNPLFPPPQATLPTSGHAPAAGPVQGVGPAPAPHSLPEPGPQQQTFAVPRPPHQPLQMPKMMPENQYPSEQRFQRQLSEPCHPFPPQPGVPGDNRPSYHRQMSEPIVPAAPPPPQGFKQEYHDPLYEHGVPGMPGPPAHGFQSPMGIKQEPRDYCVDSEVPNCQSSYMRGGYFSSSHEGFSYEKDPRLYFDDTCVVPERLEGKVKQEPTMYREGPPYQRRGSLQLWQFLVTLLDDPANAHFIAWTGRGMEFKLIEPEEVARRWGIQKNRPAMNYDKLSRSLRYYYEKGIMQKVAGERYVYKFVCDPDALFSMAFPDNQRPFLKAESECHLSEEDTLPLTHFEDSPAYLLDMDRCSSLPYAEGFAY
Summary of the method: as §1

[8] = molecular target: T5, SPIC (Homo sapiens, UniProt Q8N5J4 1-248)
T5 sequence: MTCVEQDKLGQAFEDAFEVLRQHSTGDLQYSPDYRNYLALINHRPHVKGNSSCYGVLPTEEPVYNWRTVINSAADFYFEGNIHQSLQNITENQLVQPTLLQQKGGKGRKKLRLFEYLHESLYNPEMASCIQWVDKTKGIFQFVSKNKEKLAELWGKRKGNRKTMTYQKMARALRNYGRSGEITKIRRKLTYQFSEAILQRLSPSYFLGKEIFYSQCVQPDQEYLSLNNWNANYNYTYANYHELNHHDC
Summary of the method: as §1

[9] = molecular target: ELF4 (Homo sapiens, UniProt Q99607 1-663)
Sequence of ELF4 (Q99607 whole entry): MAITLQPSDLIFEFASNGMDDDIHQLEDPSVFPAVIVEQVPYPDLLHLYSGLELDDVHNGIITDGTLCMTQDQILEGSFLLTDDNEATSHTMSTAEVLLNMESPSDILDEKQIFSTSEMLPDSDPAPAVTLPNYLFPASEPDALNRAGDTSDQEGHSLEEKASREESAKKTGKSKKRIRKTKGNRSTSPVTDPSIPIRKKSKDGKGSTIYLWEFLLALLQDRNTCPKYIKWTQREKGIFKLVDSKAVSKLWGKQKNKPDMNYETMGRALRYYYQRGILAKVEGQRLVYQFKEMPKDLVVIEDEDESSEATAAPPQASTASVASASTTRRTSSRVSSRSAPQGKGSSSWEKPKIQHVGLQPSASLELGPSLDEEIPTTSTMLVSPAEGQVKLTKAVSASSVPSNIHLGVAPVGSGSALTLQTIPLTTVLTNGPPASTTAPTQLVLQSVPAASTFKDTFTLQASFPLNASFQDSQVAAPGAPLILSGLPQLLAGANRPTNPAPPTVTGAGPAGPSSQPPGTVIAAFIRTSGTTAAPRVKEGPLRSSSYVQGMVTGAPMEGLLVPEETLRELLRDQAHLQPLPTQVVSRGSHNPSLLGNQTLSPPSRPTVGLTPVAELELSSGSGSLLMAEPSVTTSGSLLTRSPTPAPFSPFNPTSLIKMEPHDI
Summary of the method: as §1

[10] = molecular target: T6, ERF (Homo sapiens, UniProt P50548 1-548)
T6 sequence: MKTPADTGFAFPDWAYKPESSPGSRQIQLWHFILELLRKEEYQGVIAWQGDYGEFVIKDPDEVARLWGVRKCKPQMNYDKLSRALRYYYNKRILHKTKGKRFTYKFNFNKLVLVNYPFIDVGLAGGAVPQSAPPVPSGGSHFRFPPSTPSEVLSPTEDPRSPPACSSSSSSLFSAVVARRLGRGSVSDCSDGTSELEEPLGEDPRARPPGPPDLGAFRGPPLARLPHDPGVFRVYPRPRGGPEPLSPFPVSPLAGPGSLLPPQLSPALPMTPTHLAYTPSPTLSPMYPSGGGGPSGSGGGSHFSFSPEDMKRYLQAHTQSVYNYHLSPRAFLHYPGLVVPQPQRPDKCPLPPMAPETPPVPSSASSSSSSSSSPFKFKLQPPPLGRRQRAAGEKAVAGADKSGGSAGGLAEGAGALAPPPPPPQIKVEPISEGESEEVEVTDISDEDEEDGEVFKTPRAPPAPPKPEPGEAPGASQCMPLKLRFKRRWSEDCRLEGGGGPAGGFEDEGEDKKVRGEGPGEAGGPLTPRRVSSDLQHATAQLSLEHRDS
Summary of the method: as §1

[11] = molecular target: T7, ETV3L (Homo sapiens, UniProt Q6ZN32 1-361)
T7 sequence: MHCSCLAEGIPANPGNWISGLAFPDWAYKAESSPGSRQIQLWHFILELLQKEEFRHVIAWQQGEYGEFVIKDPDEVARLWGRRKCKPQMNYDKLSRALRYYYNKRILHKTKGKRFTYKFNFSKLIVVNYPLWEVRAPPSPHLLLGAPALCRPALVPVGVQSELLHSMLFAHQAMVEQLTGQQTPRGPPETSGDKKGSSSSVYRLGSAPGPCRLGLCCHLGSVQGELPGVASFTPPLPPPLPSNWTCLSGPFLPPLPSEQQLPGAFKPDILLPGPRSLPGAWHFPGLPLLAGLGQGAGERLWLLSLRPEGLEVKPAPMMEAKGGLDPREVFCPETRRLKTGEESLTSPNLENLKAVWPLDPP
Summary of the method: as §1

[12] = molecular target: T8, ETS2 (Homo sapiens, UniProt P15036 1-469)
T8 sequence: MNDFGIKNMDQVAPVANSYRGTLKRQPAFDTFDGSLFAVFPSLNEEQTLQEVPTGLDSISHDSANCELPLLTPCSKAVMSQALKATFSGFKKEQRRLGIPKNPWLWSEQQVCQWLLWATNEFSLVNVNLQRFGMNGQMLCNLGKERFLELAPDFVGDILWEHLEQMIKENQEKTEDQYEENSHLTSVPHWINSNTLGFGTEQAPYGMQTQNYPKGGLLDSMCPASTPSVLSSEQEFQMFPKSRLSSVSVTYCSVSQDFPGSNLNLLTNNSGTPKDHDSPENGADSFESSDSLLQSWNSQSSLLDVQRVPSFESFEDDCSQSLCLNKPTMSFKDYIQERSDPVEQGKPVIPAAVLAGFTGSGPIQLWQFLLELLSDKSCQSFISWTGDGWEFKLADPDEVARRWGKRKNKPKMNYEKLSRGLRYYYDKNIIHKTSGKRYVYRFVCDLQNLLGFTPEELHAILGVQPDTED
Summary of the method: as §1

[13] = molecular target: T9, ETV3 (Homo sapiens, UniProt P41162-2 1-143)
T9 sequence: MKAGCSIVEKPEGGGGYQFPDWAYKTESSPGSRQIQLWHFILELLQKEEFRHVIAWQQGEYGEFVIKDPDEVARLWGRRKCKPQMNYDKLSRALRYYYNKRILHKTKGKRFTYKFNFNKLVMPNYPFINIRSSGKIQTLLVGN
Summary of the method: as §1

CGCTGG was tested. Which binding signal [1] did it give?
Its binding signal is 1.05 fold enrichment (6-mer frequency, TF over GST control).

And the binding signal [2]?
The binding signal was 1.03 fold enrichment (6-mer frequency, TF over GST control).

What about the binding signal [3] of the same sequence?
The binding signal was 1.08 fold enrichment (6-mer frequency, TF over GST control).

What about the binding signal [4] of the same sequence?
Its binding signal is 1 fold enrichment (6-mer frequency, TF over GST control).

And the binding signal [5]?
Its binding signal is 1.01 fold enrichment (6-mer frequency, TF over GST control).

What about the binding signal [6] of the same sequence?
Its binding signal is 1.02 fold enrichment (6-mer frequency, TF over GST control).

And the binding signal [7]?
Its binding signal is 1 fold enrichment (6-mer frequency, TF over GST control).

And the binding signal [8]?
Its binding signal is 1.01 fold enrichment (6-mer frequency, TF over GST control).

What about the binding signal [9] of the same sequence?
Its binding signal is 1.02 fold enrichment (6-mer frequency, TF over GST control).

And the binding signal [10]?
The binding signal was 1.05 fold enrichment (6-mer frequency, TF over GST control).

And the binding signal [11]?
Its binding signal is 1.03 fold enrichment (6-mer frequency, TF over GST control).

What about the binding signal [12] of the same sequence?
Its binding signal is 1.1 fold enrichment (6-mer frequency, TF over GST control).

And the binding signal [13]?
The binding signal was 1.12 fold enrichment (6-mer frequency, TF over GST control).
